# Sampled rows, rich in hits. Any-hit rate of the full collection: about 13%.
# USP8 block: inhibitors of human USP8 deubiquitinase | AID 1645853, 2021 | 47,000 tested, 4.2% active | inhibition, % at 20 µM | Ubiquitin carboxyl-terminal hydrolase 8 (Homo sapiens), P40818 | purified USP8, Ub-rhodamine cleavage fluorescence, 30 min
# Target sequence (P40818 whole entry, looked up): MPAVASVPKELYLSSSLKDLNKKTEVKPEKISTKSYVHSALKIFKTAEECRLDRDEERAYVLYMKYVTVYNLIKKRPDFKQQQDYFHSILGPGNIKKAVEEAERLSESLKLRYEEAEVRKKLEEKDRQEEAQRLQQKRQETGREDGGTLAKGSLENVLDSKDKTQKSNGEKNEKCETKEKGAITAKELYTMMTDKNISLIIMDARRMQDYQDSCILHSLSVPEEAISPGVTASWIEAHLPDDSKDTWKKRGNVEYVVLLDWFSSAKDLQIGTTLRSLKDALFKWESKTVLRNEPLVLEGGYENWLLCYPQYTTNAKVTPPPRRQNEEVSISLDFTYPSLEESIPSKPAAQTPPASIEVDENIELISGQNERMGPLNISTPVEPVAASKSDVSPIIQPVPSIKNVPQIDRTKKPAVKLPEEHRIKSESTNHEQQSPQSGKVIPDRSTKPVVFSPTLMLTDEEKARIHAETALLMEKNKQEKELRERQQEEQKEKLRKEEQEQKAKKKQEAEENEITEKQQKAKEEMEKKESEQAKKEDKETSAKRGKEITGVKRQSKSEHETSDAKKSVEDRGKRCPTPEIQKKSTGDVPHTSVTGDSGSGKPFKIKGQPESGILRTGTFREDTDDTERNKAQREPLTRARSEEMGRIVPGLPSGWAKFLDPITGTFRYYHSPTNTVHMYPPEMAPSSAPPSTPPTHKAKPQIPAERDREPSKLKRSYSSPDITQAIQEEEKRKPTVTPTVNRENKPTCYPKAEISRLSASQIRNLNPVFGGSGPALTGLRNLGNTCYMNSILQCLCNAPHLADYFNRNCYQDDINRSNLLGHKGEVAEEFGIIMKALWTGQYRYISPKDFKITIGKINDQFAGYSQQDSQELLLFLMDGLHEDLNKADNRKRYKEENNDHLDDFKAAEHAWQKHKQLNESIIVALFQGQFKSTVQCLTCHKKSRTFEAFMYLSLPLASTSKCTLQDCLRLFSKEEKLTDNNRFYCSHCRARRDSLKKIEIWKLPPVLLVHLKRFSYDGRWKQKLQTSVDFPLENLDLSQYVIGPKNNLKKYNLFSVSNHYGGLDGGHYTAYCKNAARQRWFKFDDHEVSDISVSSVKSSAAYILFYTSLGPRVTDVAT
# USP28 block: inhibitors of human USP28 deubiquitinase | inhibition, % at 25 µM | Ubiquitin carboxyl-terminal hydrolase 28 (Homo sapiens), Q96RU2 | AID 1645857, 2021 | 47,000 tested, 3% active | purified USP28, Ub-rhodamine cleavage fluorescence, 30 min
# USP17 inh: inhibitors of human USP17 deubiquitinase. 47,000 tested, 6.5% active. purified USP17, Ub-rhodamine cleavage fluorescence, 3 h. Ubiquitin carboxyl-terminal hydrolase 17-like protein 5 (Homo sapiens), A8MUK1. AID 1645855, 2021. inhibition, % at 50 µM
# USP30 block: inhibitors of human USP30 deubiquitinase; Ubiquitin carboxyl-terminal hydrolase 30 (Homo sapiens), Q70CQ3; purified USP30, Ub-rhodamine cleavage fluorescence; inhibition, % at 25 µM; 47,000 tested, 5.3% active; AID 1645860, 2021
# * = called active by the depositor; nt = no result shown. No stated cut-off is given here; in the data, active means inhibition above about 30%; inactive means the rest.
SMILES,USP8 block,USP28 block,USP17 inh,USP30 block
Cn1c(=O)c(C(=O)Nc2ccc(Br)cc2)nc2ccccc21,77*,13,12,34*
O=C(Nc1sc2c(c1-c1nc3ccccc3[nH]1)CCCC2)C1CC(=O)N(Cc2ccccc2)C1 (configuration not stated),-41,-14,38*,-73
CCOc1ccc(NC(=O)CSC2=NC3(CCCC3)Nc3ccccc32)cc1,-2,-6,30*,-59
Cc1nn(-c2ccccc2)c2[nH]c(=O)c(CNCCN3CCOCC3)cc12,22,12,20,22
Cc1ccc(-c2cc(C#N)c(=O)n(Cc3ccc(F)cc3)c2)cc1,0,-8,41*,0
O=C(c1cccnc1)N1CCC(c2nc3ccccc3cc2C(=O)N2CCCC2)CC1,10,10,2,12
Cc1ccc(CC2CCCN(C(=O)c3cn4c(C)cccc4n3)C2)cn1 (configuration not stated),0,5,-4,-2
COc1ccc(NS(=O)(=O)c2ccc(C(=O)Nc3cccc(C(C)=O)c3)cc2)cc1,-1,12,46*,3
CC1(O)CC(=O)c2c(cc3cc(O)cc(O)c3c2O)C1 (configuration not stated),70*,68*,77*,-21
OC(CN1CCN(c2ccc(F)cc2)CC1)c1ccc2c(c1)CCN2 (configuration not stated),18,17,58*,61*
CC(C)(C)OC(=O)N[C@@H](Cc1ccccc1)C(=O)NCC1CCC(C(=O)NCCc2c[nH]c3ccccc23)CC1 (some centres not stated),-5,-11,44*,-12
COc1cccc(CNC(=O)c2[nH]c(C)c(C(C)=O)c2C)c1,-10,9,-7,-8
COc1ccc(C(=O)CSc2nc(C(=O)O)c3ccccc3n2)c(OC)c1,-13,-12,-17,-22
O=C(COC(=O)c1ccc2c(c1)OCO2)Nc1ccc(N2CCCCC2)cc1,-62,6,33*,-8
O=C(CCc1nc(-c2cnccn2)no1)N1CCc2ccccc2C1,57*,4,22,0
COc1cccc(CNS(=O)(=O)c2ccc3[nH]c(=O)[nH]c3c2)c1,14,18,8,-4
Cc1ccc(-c2nc(-c3cccc(-c4ccnn4C)c3)no2)cc1F,-3,-5,-10,-1
COc1ccc(Cn2c(=O)sc3ccccc3c2=O)cc1,20,44*,10,25
Cc1ccc(NC(=O)CCc2ccc3nc[nH]c3c2)cc1F,5,35*,-6,-11
CC(=O)c1cccc(NC(=O)c2ccc(-n3nc(C)cc3C)nn2)c1,2,-4,-6,0
Cn1ncc2c(NCc3ccccc3)nc(NCCO)nc21,-1,-8,-8,0
COc1ccc(NC(=O)c2cnn3c4c(cnc23)CCCCC4)cc1,-8,-3,-10,-19
CO[C@H]1/C=C/OC2(C)Oc3c(C)c(O)c4c(c3C2=O)C2(C=C(NC(=O)/C(C)=C\C=C\[C@H](C)[C@H](O)[C@@H](C)[C@@H](O)[C@@H](C)[C@H](OC(C)=O)C1C)C4=O)OCC(=O)O2 (some centres not stated),-36,23,60*,-49
COc1cc(-c2noc(-c3ccccc3C)n2)ccc1OCC(=O)NC(C)C,29,9,21,33*
O=C(NCCC1=CCCCC1)c1[nH]nc2c1COc1ccccc1-2,9,-5,-31,-68
SMILES,USP8 block,USP28 block,USP17 inh,USP30 block
COc1ccccc1-n1ccn2cc(-c3ccc(C)c(C)c3)nc2c1=O,11,7,31*,16
CCn1cc(C(=O)N2CCCCCC2)c(=O)c2cc(S(=O)(=O)N3CCCCCC3)ccc21,-10,-7,-13,-18
CCOC(=O)N1CCN(S(=O)(=O)c2ccc(F)c(C(=O)Nc3ccccc3Cl)c2)CC1,3,5,2,36*
COc1ccc(CC(=O)N2CCN(S(=O)(=O)c3ccc4c(c3)OCCCO4)CC2)cc1,-5,-6,-9,-10
O=C(CC1c2ncccc2C(=O)N1Cc1ccc(F)cc1)NC1CCCC1 (configuration not stated),-6,7,9,14
COc1ccc(-n2c(=O)c3ccc(C(=O)NCCc4ccccc4)cc3n(CC(=O)NCCC3=CCCCC3)c2=O)cc1,8,7,41*,4
O=C(CSc1nc2ccccc2n1S(=O)(=O)c1ccc(Br)cc1)Nc1ccc([N+](=O)[O-])cc1Cl,-57,54*,-10,-48
N#Cc1c(-c2ccccc2Cl)c2c([nH]c1=O)-c1ccccc1CC2,47*,0,10,-8
Cc1nc(-c2noc3ccc(C(=O)NCc4ccncc4)cc23)cs1,3,-8,-43,-17
Cn1c(COc2ccccc2)nnc1SCc1cc(=O)c2cc(Cl)ccc2[nH]1,33*,-11,8,4
Cc1ccc(-c2nn(-c3ccccc3)c3[nH]c(=O)c(CNCc4ccccc4)cc23)cc1,56*,-112,-68,-278
CN1CCN(c2ncnc3c2oc2ccc(Cl)cc23)CC1,0,-13,-7,0
CCOc1ccc(C(=O)N2CCC(Nc3cccnc3)C2)cc1 (configuration not stated),49*,-93,-15,-357
Cc1cccnc1C(=O)NCC[C@@]12CCCC[C@@H]1c1c([nH]c(=O)[nH]c1=O)O2,-49,-15,-15,-54
C=C(C)C(C)CNC(=O)c1ccc(Cl)cc1Cl (configuration not stated),10,-4,2,-1
CSc1ccccc1NC(=O)c1nnn2cc(C)[nH]c(=O)c12,-198,2,-23,3
O=C(Nc1ccc2c(c1)OCO2)c1cccc(S(=O)(=O)N2CCCCCC2)c1,10,9,10,11
O=C(Nc1cccc(-c2ccc(N3CCOCC3)nn2)c1)c1ccccc1Br,10,7,41*,39*
O=C(NCc1ccc(F)cc1)C(c1ccccc1)c1ccccc1,10,13,3,31*
O=c1c2cnc(N3CCc4ccccc4C3)nc2ccn1-c1ccc([N+](=O)[O-])cc1,-23,-7,-3,-25
COc1ccc(-n2c(=O)c3ccccc3n(CC(=O)NCCC3=CCCCC3)c2=O)c(OC)c1,-27,-17,-11,-25
O=C(COc1ccccc1-c1nnc(-c2ccccc2)o1)NCc1ccc(F)cc1,56*,11,22,23
CCC(C)C(=O)C(C)c1cc(O)c(C(=O)O)c(O)c1C=O (configuration not stated),-300,-31,-34,-158
O=C(Nc1cccc(-c2ccc(N3CCOCC3)nn2)c1)c1cccc2ccccc12,0,-3,15,1
CCn1cc(C(=O)Nc2ccccc2)c(S(=O)(=O)N2CCC(C)CC2)n1,-163,-4,-26,-1
